CYP2C9 inh: blockers of cytochrome P450 2C9 activity – biochemical, luminescence, ADME assay, primary screen. inhibition, % at 5 µM. CYP2C9 Supersomes, luciferin-H conversion. 96,000 tested, 20% active. P11712;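 active = blocking of liver enzyme CYP2C9 beyond about 50% at 5 µM, limit read from the data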
Measles CPE: compounds protecting cells from measles virus cytopathic effect, primary screen, measles RdRp inhibitor project, single point, MLSMR library, absorbance. Measles virus-infected cells, CPE protection. protection (pct of control), % at 4 µM. 140,000 tested, 1.5% active; in the data active = protection mostly above about 24%, no sharp cut-off; inactive = mostly below about 26%
CYP2C9 activ: human CYP2C9 activators, primary screen, biochemical, luminescence. Cytochrome P450 2C9 (Homo sapiens), P11712. recombinant CYP2C9, luciferin-H conversion; active compounds read high; factor 1 = untreated enzyme, 0 = blocked. activation factor at 5 µM. 96,000 tested, 1.4% active. AID 1024, 2008;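 active = activation factor of 2 or more for CYP2C9 at a 5 µM dose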
CYP2C19 act: human CYP2C19 activators, primary screen, biochemical, luminescence. activation factor at 5 µM. 96,000 tested, under 10 active. recombinant CYP2C19, luciferin-H EGE luminescence; active compounds read high; 0 = fully inhibited enzyme, 1 = untreated enzyme;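 active = activation factor of at least 2 at 5 µM in the primary screen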
Target sequence (P33261 whole entry, looked up): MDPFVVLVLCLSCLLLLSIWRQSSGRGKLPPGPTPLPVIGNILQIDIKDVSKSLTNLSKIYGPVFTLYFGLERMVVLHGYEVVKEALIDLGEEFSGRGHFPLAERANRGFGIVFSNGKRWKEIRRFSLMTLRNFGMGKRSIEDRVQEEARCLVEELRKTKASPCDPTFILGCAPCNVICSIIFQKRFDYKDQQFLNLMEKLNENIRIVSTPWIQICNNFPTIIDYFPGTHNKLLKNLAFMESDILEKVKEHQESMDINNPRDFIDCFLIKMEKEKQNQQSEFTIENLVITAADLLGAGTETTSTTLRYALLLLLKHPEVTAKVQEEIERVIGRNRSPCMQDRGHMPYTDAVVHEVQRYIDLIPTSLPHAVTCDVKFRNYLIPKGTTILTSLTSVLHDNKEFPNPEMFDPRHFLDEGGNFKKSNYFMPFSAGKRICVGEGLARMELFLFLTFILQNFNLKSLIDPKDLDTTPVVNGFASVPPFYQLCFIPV
CYP2C19 inh: blockers of cytochrome P450 2C19 activity – biochemical, luminescence, ADME assay, primary screen; P33261; AID 778, 2007; CYP2C19 Supersomes, luciferin-H EGE luminescence, 30 min; inhibition, % at 5 µM; 96,000 tested, 21% active;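 active = CYP2C19 inhibition above a set limit at 5 µM in the primary screen, cut at about 50% in these data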
Each line names hits and unclear results; the compound was inactive in the other large screens. Rows were chosen to be rich in hits. Some 22% of all compounds tested hit in one or more screens of this group.

O=C(NCC1CCCO1)C1CCC(CNS(=O)(=O)c2ccccc2)CC1 (centres undefined)	none
OC(CC1CC12c1ccccc1-c1ncccc12)(c1ccccc1)c1ccccc1 (centres undefined)	CYP2C9 inh 96.9, CYP2C19 inh 92.5
CC(Oc1ccc(Cl)cc1Cl)C(=O)N/N=C1\CCCc2ccccc21 (centres undefined)	CYP2C9 inh 60
Cc1ccc(N2C(=O)[C@@H]3C(C(=O)C(c4ccccc4)c4ccccc4)=NN[C@@H]3C2=O)cc1	none (no result: CYP2C9 inh, CYP2C9 activ, CYP2C19 act, CYP2C19 inh)
N#CC1=C(N)Oc2n[nH]c(-c3ccc(F)cc3)c2C1c1cccnc1 (centres undefined)	CYP2C9 inh 55, CYP2C19 inh 70
CCN(CC)c1nc(OC)nc(-n2nnc(C(C)=O)c2C)n1	none
O=[N+]([O-])c1ccccc1SN(Cc1ccccc1)c1ccccn1	none (no result: CYP2C9 inh, CYP2C9 activ, CYP2C19 act, CYP2C19 inh)
CCCn1c(=O)c(C(=O)NNS(=O)(=O)c2ccc(Cl)cc2)c(O)c2ccccc21	none (no result: CYP2C9 inh, CYP2C9 activ, CYP2C19 act, CYP2C19 inh)
COc1ccc(Br)c(C(=O)Nn2c(C)nc3ccccc3c2=O)c1	CYP2C9 inh 54
N#Cc1c(-c2ccco2)nc(SCC(=O)Nc2cccc(Cl)c2)[nH]c1=O	CYP2C9 inh 99, CYP2C19 inh 60
CN1CCN(S(=O)(=O)c2cccc(S(=O)(=O)c3cccc(S(=O)(=O)N4CCN(C)CC4)c3)c2)CC1	CYP2C9 inh 80
CCn1c2ccccc2c2cc(NS(=O)(=O)c3ccc(C)cc3)ccc21	CYP2C9 inh 86, CYP2C19 inh 54
C=CCOn1c(=O)c(=O)n(OCc2ccccc2)c2ccccc21	CYP2C19 inh 96.6
O=C(CSc1nnc(COc2ccccc2)n1Cc1ccco1)NCc1ccco1	CYP2C9 inh 78, CYP2C19 inh 58
COc1cccc(-n2nnc3c(=O)n(CC(=O)N4CCCc5ccccc54)cnc32)c1	none
O=C(COc1ccccc1Br)NCCc1nc2ccccc2[nH]1	none (no result: CYP2C9 inh, CYP2C9 activ, CYP2C19 act, CYP2C19 inh)
COC(=O)c1cc(NC(=O)Cc2ccc(OC)cc2)cc(C(=O)OC)c1	CYP2C9 inh 84
Oc1ccc(-c2nnc(-c3ccc(O)cc3)nn2)cc1	none
COC(=O)/C=C1/N/C(=N\c2nc(C)cc(C)n2)N(c2ccccc2)C1=O	none (no result: CYP2C9 inh, CYP2C9 activ, CYP2C19 act, CYP2C19 inh)
Cc1cc(C(=O)OCC(=O)Nc2cc(C(F)(F)F)ccc2N2CCOCC2)c(C)o1	CYP2C9 inh 63
CCN(CC(=O)Nc1ccc(NC(C)=O)cc1)C(=O)/C=C/c1cccs1	Measles CPE 44 (no result: CYP2C9 inh, CYP2C9 activ, CYP2C19 act, CYP2C19 inh)
Cc1ccccc1-n1c(=O)cc(N2CCN(C(=O)c3ccco3)CC2)[nH]c1=O	none (no result: CYP2C9 inh, CYP2C9 activ, CYP2C19 act, CYP2C19 inh)
CCOC(=O)c1cc(CC)sc1/N=C/C1=C(O)CCCC1=O	none (no result: CYP2C9 inh, CYP2C9 activ, CYP2C19 act, CYP2C19 inh)
CCC(=O)Nc1nc2c(OC)ccc(C)c2s1	none (no result: CYP2C9 inh, CYP2C9 activ, CYP2C19 act, CYP2C19 inh)
COCc1nnc(NS(=O)(=O)c2ccc(NC(C)=O)cc2)s1	none
CCOC(=O)c1c(C)[nH]c(C(=O)COC(=O)CCC2CCCC2)c1C	CYP2C9 inh 82
Oc1[nH]c(=S)sc1/C=C1\C(c2ccccc2)=Nc2ccccc21	none (no result: CYP2C9 inh, CYP2C9 activ, CYP2C19 act, CYP2C19 inh)
c1ccc2c(c1)nc1n2CCS1	CYP2C19 inh 62.5
COc1ccc(CCNC(=O)COC(=O)c2cnccn2)cc1	none
CCOc1cc(CNc2ccc(N3CCCC3)cc2)cc(Cl)c1OC	none (no result: CYP2C9 inh, CYP2C9 activ, CYP2C19 act, CYP2C19 inh)
Cc1nc([N+](=O)[O-])c(Br)n1CC(=O)c1ccc2ccccc2c1	CYP2C9 inh 76, CYP2C19 inh 54
COc1ccc(CSc2n[nH]c(C)n2)cc1[N+](=O)[O-]	none (no result: CYP2C9 inh, CYP2C9 activ, CYP2C19 act, CYP2C19 inh)
Cn1c(=O)c2c(nc(Br)n2Cc2ccccc2Cl)n(C)c1=O	CYP2C19 inh 77
COc1ccc(S(=O)(=O)N2CCCC2C(=O)Nc2ccc(C(C)=O)cc2)cc1 (centres undefined)	CYP2C19 inh 57.3
COc1cc(C(c2c(C)[nH][nH]c2=O)c2c(C)[nH][nH]c2=O)ccc1OS(=O)(=O)c1ccccc1	none
Cc1ccccc1-n1ccnc1SCC(=O)O	none
CCOC(=O)c1c(C)c(C(=O)NCc2ccc3c(c2)OCO3)c(C)n1C	CYP2C9 inh 60
CCc1ccc(NC(=S)Nc2ccc3cn[nH]c3c2)cc1	none (no result: CYP2C9 inh, CYP2C9 activ, CYP2C19 act, CYP2C19 inh)
O=C(NCc1ccccc1F)c1ccc(S(=O)(=O)Nc2cccc(C(F)(F)F)c2)cc1	Measles CPE 31 (no result: CYP2C9 inh, CYP2C9 activ, CYP2C19 act, CYP2C19 inh)
CCOC(=O)Nc1ccc2c(c1)N(C(=O)N1CCN(C)CC1)c1ccccc1S2	CYP2C19 inh 73.2

Bioassay records: PubChem, several laboratories
